G9a inh: blocks human histone lysine methyltransferase G9a; Q96KQ7; G9a H3K9 monomethylation, AlphaScreen, 2 h; Potency, µM (highest dose often 102 µM), without a hit: top-dose activity, negative = inhibition, most hits filed as inhibitors; 350,000 compounds, 8.8% hits; also: % is scaled to controls: 0 for no effect and ±100 for the full control effect; nearly all actives have a fitted effect of over 75% in size
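AlphaScreen detection with an anti-monomethyl H3K9 antibody quantified product after a 2 h room-temperature reaction containing 500 nM biotinylated H3K9 peptide, 20 µM SAM and 20 nM enzyme, which had been preincubated 15 min with compound.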
JMJD2A Tudor inh: inhibitors of human JMJD2A Tudor domain; AID 504339; AlphaScreen JMJD2A-Tudor / H3K4me3 peptide binding; Potency, µM (doses to about 114 µM), for inactives: at the top dose activity change, negative = inhibition, most hits filed as inhibitors; O75164; 390,000 compounds, 4.4% hits; also: % is scaled to controls: 0 for no effect and ±100 for the full control effect; nearly all actives have a fitted effect of over 50% in size
Sfp PPTase inh: Sfp phosphopantetheinyl transferase inhibition; Biochemical Sfp PPTase activity, qHTS; Potency, µM, for the others: largest response in the series, negative = inhibition, usual class: inhibitors; 310,000 compounds, 3.5% hits;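 also: the enzyme is Sfp with the accession as filed and its product quenches rhodamine fluorescence; 0% = enzyme reaction without inhibitor and -100% = no enzyme wells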
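Sfp 15 nM + cpd, 15 min RT; start w/ rhodamine-CoA 5 uM, BHQ-2-YbbR 12.5 uM (final); 50 mM Hepes pH 7.6, 10 mM MgCl2, 0.01% NP-40, 0.01% BSA; read 525/598 nm at 0 and 30 min.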
BAZ2B block: BAZ2B (human) inhibition; Q9UIF8; AlphaScreen BAZ2B-H3K14Ac peptide displacement; Potency, µM (highest dose often 114 µM), for inactives: at the highest dose activity change, negative = inhibition, hits mostly inhibitors; 360,000 compounds, 4.4% hits; AID 504333; also: % is scaled to controls: 0 for no effect and ±100 for the full control effect; nearly all actives have a fitted effect of over 60% in size
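In this displacement format the biotinylated H3(5-23) peptide acetylated at Lys14 serves as ligand at 50 nM, with BAZ2B at 50 nM in PBS pH 7.4 containing 0.01% Tween-20. Donor and acceptor beads are 10 ug/mL final.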
L3MBTL1 inh: inhibitors of human L3MBTL1. Q9Y468. AlphaScreen L3MBTL1–H3K9me1 peptide binding. Potency, µM (highest dose often 57.1 µM), inactives show top-dose activity, negative = inhibition, actives largely listed as inhibitors. 230,000 compounds, 0.66% hits; also: % is scaled to controls: 0 for no effect and ±100 for the full control effect; nearly all actives have a fitted effect of over 60% in size
Target sequence (Q9Y468 whole entry, looked up): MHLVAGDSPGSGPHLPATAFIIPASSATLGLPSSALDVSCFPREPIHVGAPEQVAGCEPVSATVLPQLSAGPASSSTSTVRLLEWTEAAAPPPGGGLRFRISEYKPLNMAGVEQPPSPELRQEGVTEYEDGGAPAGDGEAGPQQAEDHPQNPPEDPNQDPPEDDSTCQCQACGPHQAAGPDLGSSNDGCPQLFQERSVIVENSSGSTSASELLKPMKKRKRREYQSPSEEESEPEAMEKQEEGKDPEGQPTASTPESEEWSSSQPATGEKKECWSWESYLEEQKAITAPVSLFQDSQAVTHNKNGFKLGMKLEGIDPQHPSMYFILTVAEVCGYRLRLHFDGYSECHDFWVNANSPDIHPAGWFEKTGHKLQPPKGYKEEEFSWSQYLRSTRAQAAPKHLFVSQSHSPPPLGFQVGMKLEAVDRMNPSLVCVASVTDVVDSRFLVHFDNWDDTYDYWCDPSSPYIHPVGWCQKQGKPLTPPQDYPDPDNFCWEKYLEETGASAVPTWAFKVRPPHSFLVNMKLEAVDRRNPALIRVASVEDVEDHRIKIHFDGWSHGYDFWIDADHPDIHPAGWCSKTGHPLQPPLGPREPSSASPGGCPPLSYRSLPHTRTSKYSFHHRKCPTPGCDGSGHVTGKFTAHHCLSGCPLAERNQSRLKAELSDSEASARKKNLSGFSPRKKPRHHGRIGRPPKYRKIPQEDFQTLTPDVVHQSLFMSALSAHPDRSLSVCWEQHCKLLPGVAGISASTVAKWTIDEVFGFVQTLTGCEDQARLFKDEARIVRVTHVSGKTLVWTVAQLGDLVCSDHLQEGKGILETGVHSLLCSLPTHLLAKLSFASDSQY
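L3MBTL1 (50 nM) pre-complexed 30 min with biotinylated H3(1-15)K9me1 peptide (75 nM), then compounds added for 30 min at room temperature; AlphaScreen streptavidin donor/nickel chelate acceptor beads (10 ug/mL final) read after 30 min dark incubation.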
HP1b binding inh: inhibitors of HP1-beta chromodomain binding to methylated histone tails; P83916; AlphaScreen HP1-beta / biotin-H3K9me3 peptide binding; Potency, µM (highest dose often 114 µM), without a hit: at the top dose activity change, negative = inhibition, hits mostly inhibitors; 390,000 compounds, 0.56% hits; AID 540317; also: nearly all actives have a fitted effect of over 70% in size
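HP1-beta protein (50 nM final) preincubated 30 min at room temperature with biotinylated H3(1-18)K9me3 peptide (50 nM) in PBS pH 7.4, 0.01% Tween-20, then compound added for 30 min. AlphaScreen streptavidin donor/nickel chelate acceptor beads (10 ug/mL final), 30 min dark, luminescence read.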
Numbers without * were called inactive; u = inconclusive; x = no result given; [ ] = remark or other dose. In the library only some 12% were active in any assay of this set; here they are far more common. Calls follow the shape of the dose curve; as a rule, active = well fitted curve in the direction sought with a large enough effect; inconclusive = small, poorly fitted or top-dose-only effect, or another doubt; inactive = no such curve, though single readings can be large; an effect the other way counts as inactive or inconclusive. Potency is read from the fitted curve at half-maximal effect.

SMILES | G9a inh | JMJD2A Tudor inh | Sfp PPTase inh | BAZ2B block | L3MBTL1 inh | HP1b binding inh
O=C(CC1C(=O)N(c2ccc(F)cc2)C(=O)N1Cc1ccc2c(c1)OCO2)Nc1ccc(F)cc1 (stereo not given) | 0%[59 µM] | -10% | x | -3% | x | 40%
CC(C)c1ccc(N(C(=O)c2snc(C(N)=O)c2N)C(C(=O)NCC2CCCO2)c2ccc(N(C)C)cc2)cc1 (stereo not given) | 13µM* | 18µM* | 3% | 22µM* | x | u
Cc1ccc(C(=O)OCC(=O)N(CC(C)C)c2c(N)n(Cc3ccccc3)c(=O)[nH]c2=O)s1 | 79µM* | -4% | 7% | -6% | x | 23%
CCNc1c([N+](=O)[O-])ncn1C | 2%[59 µM] | -5% | 20% | -16% | x | 24%
CC(=O)/C(N=Nc1ccc2c(c1)OCO2)=C(\C)O | 3%[59 µM] | -23% | -21% | 6% | -2% | 11%
COCCCNCCCCOc1ccc(Br)cc1C | 10µM* | 20µM* | -2% | u | 11% | u
CC(=O)Nc1ccc(-c2csc(NCCc3ccccc3)n2)cc1 | x | -28% | -21% | -9% | 0% | 7%
CNc1cc(CSC)nc(SCc2ccc(Cl)c(Cl)c2)n1 | 32µM* | -4% | 15% | 6% | 2% | 62%
Cc1nc2ccccn2c1/C(O)=C1\C(=O)C(=O)N(CCN(C)C)C1c1ccco1 (stereo not given) | u | -17% | 15% | -28% | 6% | 26%
COCCN1C(=O)C(=O)/C(=C(/O)c2ccc(S(=O)(=O)N3CCOCC3)cc2)C1c1cccc(Cl)c1 (stereo not given) | 4% | -16% | 9% | -15% | -4% | 32%
COc1ccc(CN(C)C(=O)c2ccc(OCC(=O)N3CCOCC3)c(OC)c2)cc1 | -3%[59 µM] | -9% | x | -15% | 5% | 13%
COc1ccc(CNC(=O)CCc2c(C)nn(-c3ccc(N4CCOCC4)nn3)c2C)c(OC)c1 | 0%[59 µM] | -11% | x | -15% | x | -4%
CC(C)c1ccc(N(CC(=O)O)S(=O)(=O)c2cccnc2)cc1 | -5% | 89µM* | 7% | 9% | x | 5%
CCCCCCC(=O)Cc1cc(OC)c(OC)cc1C=C(C(=O)OCC)C(=O)OCC | 40µM* | x | 18% | 3% | 5% | x
CCCCCc1ccc(-c2cn(CCc3c[nH]c4ccccc34)nn2)cc1 | x | -1% | 1% | 8% | 2% | 42%
CCOC(=O)c1cc2c(=O)n3ccccc3nc2n(CCOC)c1=NC(=O)c1ccncc1 | -4%[12.7 µM] | -17% | 10% | 3% | 0%[11.4 µM] | 28%
COc1ccc(C(=O)COC(=O)Cn2c(C)csc2=O)c(OC)c1 | u | u | x | u | u | -14%
CCOCCCN1CN(S(=O)(=O)c2ccc(Cl)cc2)c2nc3ccccc3nc21 | 5%[0.501 µM] | -28% | -1% | u | -3% | 26%
COc1ccc(S(=O)(=O)N(Cc2nc(-c3ccc(Cl)cc3)no2)C2CCCCC2)cc1 | 1%[59 µM] | 9% | x | 8% | x | 43%
CCC[C@H]1C[C@H](C(=O)N[C@H]([C@@H]2O[C@H](SC)[C@@H](O)[C@H](O)[C@@H]2O)[C@H](C)O)N(C)C1 | 15%[21.5 µM] | x | 11% | x | x | x
COc1cc(OC)c(OC)cc1CNCc1ccc2c(c1)OCO2 | 45µM* | 50µM* | 0% | -29% | -7% | 8%
O=C1Cc2cc(NS(=O)(=O)c3ccc([N+](=O)[O-])cc3)cc3c2N1CCC3 | 45µM* | -25% | x | -15% | 9% | -1%
CC(=O)Nc1sc(NC(=O)c2ccccc2)nc1-c1cccs1 | 5% | -9% | 0% | 10% | -3% | 27%
O=S(=O)(/N=C(/NC(=S)Nc1ccccc1)c1ccccc1)c1ccc(Cl)cc1 | 11µM* | -31% | 45µM* | -23% | x | u
COc1ccc(-c2csc(NC(C)=O)n2)cc1OC | -14%[59 µM] | 56µM* | 50µM* | -13% | x | -18%
SMILES | G9a inh | JMJD2A Tudor inh | Sfp PPTase inh | BAZ2B block | L3MBTL1 inh | HP1b binding inh
CC(=O)c1cc2c(cc1N/C(=N/S(=O)(=O)c1ccc(C)cc1)c1ccc(F)cc1)OCO2 | -2%[59 µM] | -17% | x | -8% | x | 12%
CCN(C(=O)CSc1nc2ccc(OC)cc2[nH]1)c1c(N)n(Cc2ccccc2)c(=O)[nH]c1=O | 19%[2.33 µM] | -18% | x | 6% | 1% | -5%
Cc1ccn2c(Nc3ccccc3)c(-c3ccccn3)nc2c1 | 42%[59 µM] | 50µM* | -6% | 20µM* | x | 27%
CCn1c(SCC(N)=O)nc2sc3c(c2c1=O)CCN(C)C3 | 56µM* | -24% | -24% | -2% | -8% | 31%
CCSC1OC(C(COC(C)=O)OC(C)=O)C(OC(C)=O)C1NC(C)=S (stereo not given) | x | -12% | x | x | x | -7%
Cc1ccc2nc(N(CCCN(C)C)C(=O)c3ccc(S(=O)(=O)N4CCc5ccccc5C4)cc3)sc2c1 | 71µM* | u | 50µM* | u | x | u
C[C@]12CCC3C(CC=C4C[C@@H](O)CC[C@@]43C)C1CCC2[C@]1(C)CCC(=O)O1 (stereo not given in full) | u | u | 26% | 56µM* | 1% | u
COC(=O)c1ccccc1NC(=O)CNc1cc(OC)c(OC)cc1C | 20µM* | u | -8% | 45µM* | -14% | -23%
O=c1c2ccccc2c(C=NC2CCN(Cc3ccccc3)CC2)c(O)n1Cc1ccc2c(c1)OCO2 | 8.9µM* | x | 7% | 8.9µM* | -7% | x
C(=C\c1ccccc1)/C=N/N1CCN(Cc2ccccc2)CC1 | 45µM* | 50µM* | -28% | 35µM* | -16% | u
Cc1ccc(NC(=O)CC2SC(=O)N(c3ccccc3)C2=O)cc1 (stereo not given) | u | -21% | 20µM* | -6% | 1% | 8%
CCn1cnc2sc(C(=O)Oc3ccc(Br)cc3)c(C)c2c1=O | -4%[59 µM] | -5%[57.1 µM] | 9% | -2% | x | 43%
CCCN1CCC(=O)N(CCSc2ccc(Br)cc2)CC1 | x | -25% | 5% | x | x | 18%
COc1ccc(OC)c(CNC(=O)Cn2nc(C)c3nn(-c4ccc(Cl)cc4)c(C)c3c2=O)c1 | -19%[59 µM] | -2% | x | 2% | x | 32%[57 µM]
COc1cc(/C=N/NC(N)=O)ccc1OCC(=O)Nc1cc(C)c(C)cc1Br | x | 4% | -5% | -13% | -9% | 4%
c1cc2c3c(cccc3c1)NC(c1ccc3c(c1)OCO3)N2 | 35µM* | 40µM* | -22% | 40µM* | x | u
Cc1ccccc1OCc1nnc(SCc2cc(=O)c3cc(F)ccc3[nH]2)n1C | -5%[59 µM] | -9% | x | 5% | x | 24%[57 µM]
Cc1cccc(C)c1NC(=O)C1C2C=CC(C2)C1C(=O)NCc1ccccn1 (stereo not given) | u | -17% | 0% | 79µM* | x | 9%
C=C(C)CSC1=C(C#N)C(c2ccccc2Cl)CC(=O)N1 (stereo not given) | 45µM* | u | 45µM* | 5% | -1% | u
COc1ccc(NC(=S)N2CCN(Cc3cccc(F)c3)CC2)c(OC)c1 | x | -8%[57.1 µM] | 5% | u | -7% | 8%
O=C(NNc1ccc(-c2csnn2)cc1)c1ccccc1C(F)(F)F | 28µM* | -9% | -5% | 0% | 7% | 25%
